Measurements: PubChem BioAssay AID1159580 (chemical genetic matrix, 2015)
Where “and” joins values, the source holds several entries; their conditions need not be identical. Equal values may be shown once. Out of some 5,500 compounds screened, about 2,000 (36%) were called active. Roughly 18% stayed inconclusive and do not appear here. Cut-off read from the data, not from the text of the source: active = normalized growth mostly below about 0.91 (no sharp cut-off); inconclusive = no clear call, values can overlap the other calls; inactive = mostly above about 0.92. The list shows a part of the results. The source holds several records for some structures; these can differ, active in one and inactive in another.

Test: chemical genetic growth profiling, strain panel (AID 1159580);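 note: tested at 20 µM; growth read once vehicle control cultures reached saturation at 30 °C; 1 = growth at the plate median or of vehicle wells; lower values mean less growth of the strain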
Conditions: growth OD

Measured: normalized growth

CN1CCN(CCCN2c3ccccc3Sc3ccc(Cl)cc32)CC1
inactive: S. cerevisiae deletion strains, locus YKL009W, strain mrt4, stronger effect = lower value 0.936 | S. cerevisiae deletion strains, locus YKL068W, stronger effect = lower value 0.989 | S. cerevisiae deletion strains, locus YKL085W, strain MDH1 (second series), stronger effect = lower value 0.979 | S. cerevisiae deletion strains, locus YKL085W, strain MDH1, stronger effect = lower value 0.979 | S. cerevisiae deletion strains, locus YKL160W, strain elf1, stronger effect = lower value 0.974 | S. cerevisiae deletion strains, locus YKR026C, strain gcn3, stronger effect = lower value 0.976 | S. cerevisiae deletion strains, locus YKR091W, strain srl3, stronger effect = lower value 0.982 | S. cerevisiae deletion strains, locus YLL001W, strain dnm1, stronger effect = lower value 0.959 | S. cerevisiae deletion strains, locus YLL041C, strain sdh2, stronger effect = lower value 0.943 | S. cerevisiae deletion strains, locus YLR039C, strain RIC1, stronger effect = lower value 1.18 | S. cerevisiae deletion strains, locus YLR058C, strain SHM2, stronger effect = lower value 0.963 | S. cerevisiae deletion strains, locus YLR102C, strain apc9, stronger effect = lower value 1.01 | S. cerevisiae deletion strains, locus YLR113W, strain HOG1, stronger effect = lower value 0.966 | S. cerevisiae deletion strains, locus YLR258W, strain gsy2, stronger effect = lower value 0.943 | S. cerevisiae deletion strains, locus YLR262C, strain YPT6 (second series), stronger effect = lower value 1.06 | S. cerevisiae deletion strains, locus YLR262C, strain YPT6, stronger effect = lower value 0.689 | S. cerevisiae deletion strains, locus YLR268W, strain sec22, stronger effect = lower value 0.935 | S. cerevisiae deletion strains, locus YLR357W, strain rsc2, stronger effect = lower value 0.914 | S. cerevisiae deletion strains, locus YLR370C, strain arc18, stronger effect = lower value 0.953 | S. cerevisiae deletion strains, locus YLR371W, strain rom2, stronger effect = lower value 1.01 | S. cerevisiae deletion strains, locus YLR384C, strain iki3, stronger effect = lower value 0.987 | S. cerevisiae deletion strains, locus YML016C, strain PPZ1, stronger effect = lower value 0.986 | S. cerevisiae deletion strains, locus YML032C, strain rad52, stronger effect = lower value 0.909 | S. cerevisiae deletion strains, locus YML124C, strain tub3, stronger effect = lower value 0.997 | S. cerevisiae deletion strains, locus YMR078C, strain ctf18, stronger effect = lower value 1 | S. cerevisiae deletion strains, locus YMR129W, stronger effect = lower value 0.966 | S. cerevisiae deletion strains, locus YMR205C, strain PFK2, stronger effect = lower value 0.943 | S. cerevisiae deletion strains, locus YNL071W, strain lat1, stronger effect = lower value 0.918 | S. cerevisiae deletion strains, locus YNL175C, strain NOP13, stronger effect = lower value 0.983 | S. cerevisiae deletion strains, locus YNL183C, strain NPR1, stronger effect = lower value 0.987 | S. cerevisiae deletion strains, locus YNL197C, strain WHI3, stronger effect = lower value 0.975 | S. cerevisiae deletion strains, locus YNL224C, strain SQS1, stronger effect = lower value 1 | S. cerevisiae deletion strains, locus YNL248C, strain rpa49, stronger effect = lower value 0.913 | S. cerevisiae deletion strains, locus YNL250W, strain rad50, stronger effect = lower value 0.983 | S. cerevisiae deletion strains, locus YNL271C, strain bni1, stronger effect = lower value 0.994 | S. cerevisiae deletion strains, locus YNL298W, strain CLA4, stronger effect = lower value 0.937 | S. cerevisiae deletion strains, locus YNL322C, strain KRE1 (second series), stronger effect = lower value 0.995 | S. cerevisiae deletion strains, locus YNR049C, strain mso1, stronger effect = lower value 0.986 | S. cerevisiae deletion strains, locus YOL012C, strain htz1 0.226 | S. cerevisiae deletion strains, locus YOL147C, strain pex11, stronger effect = lower value 0.938 | S. cerevisiae deletion strains, locus YOR061W, strain CKA2, stronger effect = lower value 0.913 | S. cerevisiae deletion strains, locus YOR069W, strain VPS5, stronger effect = lower value 0.996 | S. cerevisiae deletion strains, locus YOR080W, strain dia2, stronger effect = lower value 1 | S. cerevisiae deletion strains, locus YOR136W, strain idh2, stronger effect = lower value 0.925 | S. cerevisiae deletion strains, locus YOR144C, strain elg1, stronger effect = lower value 1 | S. cerevisiae deletion strains, locus YOR231W, strain MKK1, stronger effect = lower value 0.968 | S. cerevisiae deletion strains, locus YOR290C, strain snf2, stronger effect = lower value 0.913 | S. cerevisiae deletion strains, locus YOR316C, strain cot1, stronger effect = lower value 1.01 | S. cerevisiae deletion strains, locus YPL078C, strain atp4, stronger effect = lower value 0.92 | S. cerevisiae deletion strains, locus YPL106C, strain sse1, stronger effect = lower value 0.999 | S. cerevisiae deletion strains, locus YPL240C, strain hsp82, stronger effect = lower value 0.983 | S. cerevisiae deletion strains, locus YPL256C, strain CLN2, stronger effect = lower value 0.978 | S. cerevisiae deletion strains, locus YPR119W, strain clb2, stronger effect = lower value 1.01 | S. cerevisiae deletion strains, locus YPR141C, strain kar3, stronger effect = lower value 0.999 | S. cerevisiae deletion strains, locus YPR167C, strain met16, stronger effect = lower value 0.979
0.101 (active) and 1.03 (inactive): S. cerevisiae deletion strains, locus YPL055C, strain LGE1, stronger effect = lower value
active: S. cerevisiae deletion strains, locus YKL190W, strain CNB1, stronger effect = lower value 0.124 | S. cerevisiae deletion strains, locus YKR001C, strain vps1, stronger effect = lower value 0.0709 | S. cerevisiae deletion strains, locus YLL026W, stronger effect = lower value 0.898 | S. cerevisiae deletion strains, locus YLR027C, strain aat2, stronger effect = lower value 0.843 | S. cerevisiae deletion strains, locus YLR221C, strain rsa3, stronger effect = lower value 0.885 | S. cerevisiae deletion strains, locus YLR320W, strain mms22, stronger effect = lower value 0.866 | S. cerevisiae deletion strains, locus YLR330W, strain CHS5, stronger effect = lower value 0.892 | S. cerevisiae deletion strains, locus YLR342W, strain FKS1 (second series), stronger effect = lower value 0.405 | S. cerevisiae deletion strains, locus YLR342W, strain FKS1, stronger effect = lower value 0.523 | S. cerevisiae deletion strains, locus YLR418C, strain cdc73, stronger effect = lower value 0.25 | S. cerevisiae deletion strains, locus YML120C, strain ndi1, stronger effect = lower value 0.823 | S. cerevisiae deletion strains, locus YMR058W, strain fet3, stronger effect = lower value 0.742 | S. cerevisiae deletion strains, locus YMR125W, strain sto1, stronger effect = lower value 0.869 | S. cerevisiae deletion strains, locus YMR223W, strain ubp8, stronger effect = lower value 0.784 | S. cerevisiae deletion strains, locus YMR231W, strain pep5, stronger effect = lower value 0.0744 | S. cerevisiae deletion strains, locus YMR263W, strain SAP30, stronger effect = lower value 0.717 | S. cerevisiae deletion strains, locus YNL067W, strain RPL9B, stronger effect = lower value 0.724 | S. cerevisiae deletion strains, locus YNL209W, strain ssb2, stronger effect = lower value 0.652 | S. cerevisiae deletion strains, locus YNL233W, strain BNI4, stronger effect = lower value 0.635 | S. cerevisiae deletion strains, locus YNL307C, strain MCK1, stronger effect = lower value 0.777 | S. cerevisiae deletion strains, locus YNL322C, strain KRE1, stronger effect = lower value 0.0727 | S. cerevisiae deletion strains, locus YNR052C, strain pop2, stronger effect = lower value 0.732 | S. cerevisiae deletion strains, locus YOL006C, strain TOP1, stronger effect = lower value 0.427 | S. cerevisiae deletion strains, locus YOR001W, strain rrp6, stronger effect = lower value 0.864 | S. cerevisiae deletion strains, locus YOR070C, strain gyp1, stronger effect = lower value 0.347 | S. cerevisiae deletion strains, locus YOR083W, strain WHI5 (second series), stronger effect = lower value 0.652 | S. cerevisiae deletion strains, locus YOR083W, strain WHI5, stronger effect = lower value 0.669 | S. cerevisiae deletion strains, locus YOR106W, strain vam3, stronger effect = lower value 0.161 | S. cerevisiae deletion strains, locus YOR184W, strain ser1, stronger effect = lower value 0.248 | S. cerevisiae deletion strains, locus YOR265W, strain rbl2, stronger effect = lower value 0.91 | S. cerevisiae deletion strains, locus YOR270C, strain vph1, stronger effect = lower value 0.673 | S. cerevisiae deletion strains, locus YPL051W, strain arl3, stronger effect = lower value 0.778 | S. cerevisiae deletion strains, locus YPL241C, strain CIN2, stronger effect = lower value 0.484 | S. cerevisiae deletion strains, locus YPR163C, strain tif3, stronger effect = lower value 0.148 | S. cerevisiae deletion strains, strain wtn01, stronger effect = lower value 0.355 | S. cerevisiae strains, strain wild type, stronger effect = lower value 0.0575
0.512 (active) and 0.943 (inactive): S. cerevisiae deletion strains, locus YNL153C, strain GIM3, stronger effect = lower value
0.151 (active) and 1.03 (inactive): S. cerevisiae deletion strains, locus YMR307W, strain GAS1, stronger effect = lower value
0.0843 (active) and 0.921 (inactive): S. cerevisiae deletion strains, locus YNL128W, strain TEP1, stronger effect = lower value
